# About 2,000 (36%) of roughly 5,500 compounds were called active. Inconclusive results (about 18%) are left out. This is one part of the list. Values without a mark were called inactive. Cut-off read from the data, not from the text of the source: active = normalized growth mostly below about 0.91 (no sharp cut-off); inconclusive = no clear call, values can overlap the other calls; inactive = mostly above about 0.92.
# Test: chemical genetic growth profiling, strain panel (AID 1159580);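 note: tested at 20 µM; growth read once vehicle control cultures reached saturation at 30 °C; 1 = growth at the plate median or of vehicle wells; lower values mean less growth of the strain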
# Settings: S. cerevisiae deletion strains, growth OD
structure (smiles),measurement,setting,value
COC(=O)c1cc(I)c(OC(C)=O)c(I)c1,normalized growth,"locus YAR019C, strain CDC15, hits give low values",0.952
same,normalized growth,"locus YBL105C, strain PKC1, hits give low values",0.958
same,normalized growth,"locus YBR135W, strain CKS1, hits give low values",0.944
same,normalized growth,"locus YBR136W, strain MEC1, hits give low values",0.958
same,normalized growth,"locus YBR160W, strain CDC28, hits give low values",0.959
same,normalized growth,"locus YDL017W, strain CDC7, hits give low values",0.961
same,normalized growth,"locus YDL028C, strain MPS1, hits give low values",0.961
same,normalized growth,"locus YDL101C, strain DUN1, hits give low values",0.935
same,normalized growth,"locus YDL108W, strain KIN28, hits give low values",0.955
same,normalized growth,"locus YDL132W, strain cdc53, hits give low values",0.939
same,normalized growth,"locus YDL214C, strain PRR2, hits give low values",0.929
same,normalized growth,"locus YDR052C, strain DBF4, hits give low values",0.967
same,normalized growth,"locus YDR054C, strain cdc34, hits give low values",0.939
same,normalized growth,"locus YDR226W, strain ADK1, hits give low values",0.951
same,normalized growth,"locus YDR477W, strain SNF1, hits give low values",0.955
same,normalized growth,"locus YER123W, strain YCK3, hits give low values",0.905
same,normalized growth,"locus YER133W, strain GLC7, hits give low values",0.945
same,normalized growth,"locus YFL009W, strain cdc4, hits give low values",0.952
same,normalized growth,"locus YFL029C, strain CAK1, hits give low values",0.947
same,normalized growth,"locus YFR003C, strain YPI1, hits give low values",0.956
same,normalized growth,"locus YFR019W, strain FAB1, hits give low values",0.94
same,normalized growth,"locus YFR028C, strain CDC14, hits give low values",0.95
same,normalized growth,"locus YGR040W, strain KSS1, hits give low values",0.953
same,normalized growth,"locus YGR052W, strain FMP48, hits give low values",0.967
same,normalized growth,"locus YGR092W, strain DBF2, hits give low values",0.9
same,normalized growth,"locus YHR030C, strain SLT2, hits give low values",0.916
same,normalized growth,"locus YHR079C, strain IRE1, hits give low values",0.973
same,normalized growth,"locus YHR082C, strain KSP1, hits give low values",0.98
same,normalized growth,"locus YHR205W, strain SCH9, hits give low values",0.864
same,normalized growth,"locus YIL147C, strain SLN1, hits give low values",0.966
same,normalized growth,"locus YJL095W, strain BCK1, hits give low values",0.934
same,normalized growth,"locus YJL128C, strain PBS2, hits give low values",0.856
same,normalized growth,"locus YJL157C, strain FAR1, hits give low values",0.945
same,normalized growth,"locus YJR016C, strain ILV3, hits give low values",0.959
same,normalized growth,"locus YJR066W, strain TOR1 (second series), hits give low values",0.943
same,normalized growth,"locus YJR066W, strain TOR1, hits give low values",1.01
same,normalized growth,"locus YKL048C, strain ELM1, hits give low values",0.913
same,normalized growth,"locus YKL067W, strain YNK1, hits give low values",0.91
same,normalized growth,"locus YKL101W, strain HSL1, hits give low values",0.902
same,normalized growth,"locus YKL193C, strain SDS22, hits give low values",0.942
same,normalized growth,"locus YKL203C, strain TOR2, hits give low values",1.02
same,normalized growth,"locus YLR113W, strain HOG1, hits give low values",0.745 (active)
same,normalized growth,"locus YLR133W, strain CKI1, hits give low values",0.949
same,normalized growth,"locus YLR403W, strain SFP1, hits give low values",0.935
same,normalized growth,"locus YML070W, strain DAK1, hits give low values",0.897
same,normalized growth,"locus YMR001C, strain CDC5, hits give low values",0.947
same,normalized growth,"locus YMR205C, strain PFK2 (second series), hits give low values",0.925
same,normalized growth,"locus YMR277W, strain FCP1, hits give low values",0.948
same,normalized growth,"locus YNL006W, strain LST8, hits give low values",0.951
same,normalized growth,"locus YNL020C, strain ARK1, hits give low values",0.939
same,normalized growth,"locus YNL161W, strain CBK1, hits give low values",0.961
same,normalized growth,"locus YNL183C, strain NPR1, hits give low values",0.958
same,normalized growth,"locus YNL207W, strain RIO2, hits give low values",0.957
same,normalized growth,"locus YNL222W, strain SSU72, hits give low values",0.94
same,normalized growth,"locus YNL307C, strain MCK1 (second series), hits give low values",0.918
same,normalized growth,"locus YOL078W, strain AVO1, hits give low values",0.952
same,normalized growth,"locus YOL136C, strain PFK27, hits give low values",0.926
same,normalized growth,"locus YOR061W, strain CKA2, hits give low values",0.937
same,normalized growth,"locus YOR119C, strain RIO1, hits give low values",0.991
same,normalized growth,"locus YOR231W, strain MKK1, hits give low values",0.942
same,normalized growth,"locus YOR329C, strain SCD5, hits give low values",0.963
same,normalized growth,"locus YPL031C, strain PHO85, hits give low values",0.949
same,normalized growth,"locus YPL153C, strain RAD53, hits give low values",0.936
same,normalized growth,"locus YPL204W, strain HRR25, hits give low values",0.946
same,normalized growth,"locus YPL209C, strain IPL1, hits give low values",0.95
same,normalized growth,"locus YPL256C, strain CLN2, hits give low values",0.898
same,normalized growth,"locus YPR025C, strain CCL1, hits give low values",0.953
same,normalized growth,"locus YPR106W, strain ISR1, hits give low values",0.92
same,normalized growth,"locus YPR111W, strain DBF20, hits give low values",0.926
same,normalized growth,"strain NNK1, hits give low values",0.921
same,normalized growth,"strain TSCII, hits give low values",0.948

# — PubChem BioAssay AID1159580 (chemical genetic matrix, 2015)
